Laboratory results as given in PubChem BioAssay (NCATS).
“And” between values parts separate entries of the source, which are not always exact repeats. Equal entries are not always repeated. Inconclusive results are not listed. The source made the active and inactive calls.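 How the source made its calls: active means dose-dependent loss of cell ATP signal giving a full or clear fitted curve, ranked by lower potency value; inconclusive means weak partial curve or response only at the top dose; inactive means no loss of viability signal.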

assay: Cell Viability - Jurkat (AID 426); settings: qHTS;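 further: cells exposed to compound for 40 hours at 37 °C before ATP read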
Description: NIH Chemical Genomics Center [NCGC]
NIH Molecular Libraries Screening Centers Network [MLSCN]
National Institutes of Environmental Health Sciences [NIEHS]
National Toxicology Program [NTP]
We have developed a 1536-well cell-based assay for quantitative high throughput screening (qHTS) against a number of cell lines to determine in vitro cytotoxicity of small molecules. This particular assay uses the Jurkat cell line (Clone E6-1) which is derived from the human T cell leukemia.
NCGC Assay Protocol Summary:
The CellTiter-Glo luminescent cell viability assay (Promega) is a homogeneous method to measure the number of viable cells in culture. The end point readout of this assay is based on quantitation of intracellular ATP, an indicator of metabolic activity, using the luciferase reaction. Luciferase catalyzes the oxidation of beetle Luciferin to oxyluciferin and light in the presence of ATP. The luminescent signal is proportional to amount of ATP present.
Using the CellTiter-Glo luminescent cell viability assay, the amount of cellular ATP was measured in the Jurkat cell line with complete culture medium following compound treatment for 40 hours. The assay was performed in opaque white Kalypsys 1536-well plates. In the screen, tamoxifen and doxorubicin were used as positive controls. Library compounds were measured for their ability to cause acute toxicity in the cell line, as reflected by a decrease in intracellular ATP levels, in a concentration-dependent manner. […] AC50 values were determined from concentration-response data modeled with the standard Hill equation.
qHTS protocol for CellTiter Glo Jurkat cellular assay
[Step] [Parameter] [Value] [Description]
1. Reagent; 5 uL; 5000 Jurkat cells/well
3. Controls; 23 nL; Tamoxifen 0.34 uM to 100 uM & Doxorubicin 0.02 nM to 100 uM
4. Time; 40 hr; 37 °C incubation
5. Reagent; 5 uL; CellTiter Glo reagent
6. Time; 20 min; Room Temperature
7. Detection; Luminescence; Viewlux plate reader
Keywords: cell viability, cytotoxicity, Jurkat cell line, luminescence, NTPHTS, NTPHTS_NCGC, NIEHS, EPA, DSSTox, MLSMR, MLSCN, NIH Roadmap, qHTS, NCGC
Potency means the concentration at half of the fitted maximal effect.

SMILES | Potency
CC1=CC(C)(C)Nc2ccccc21 | > 92 µM (inactive)
C=CC(=C)CCC=C(C)C | > 92 µM (inactive)
c1ccc2c(c1)[nH]c1ccccc12 | > 92 µM (inactive)
Cc1c(N=C=O)cccc1N=C=O | > 92 µM (inactive)
C[C@H](CCC(=O)O)[C@H]1CC[C@H]2[C@@H]3CC[C@@H]4C[C@H](O)CC[C@]4(C)[C@H]3CC[C@]12C | > 92 µM (inactive)
CCO[Si](CCCN)(OCC)OCC | > 92 µM (inactive)
C=CCc1ccc(OC)c(OC)c1 | > 92 µM (inactive)
C1OCOCO1 | > 92 µM (inactive)
O=NO | > 92 µM (inactive)
c1ccc2c(c1)c1cccc3ccc4cccc2c4c31 | > 92 µM (inactive)
Cc1cccc([N+](=O)[O-])c1C | > 92 µM (inactive)
C/C=C\c1ccc(OC)cc1 | > 92 µM (inactive)
CN(C)C=O | > 92 µM (inactive)
ClCCCl | > 92 µM (inactive)
S=C1NC=NC2N=CNC12 (stereo not given) | 0.128 µM (active)
CCCCCCCCCCCCCC(=O)O | > 92 µM (inactive)
C=CCOC(=O)c1ccccc1C(=O)OCC=C | > 92 µM (inactive)
COc1c2ccoc2cc2oc(=O)ccc12 | > 92 µM (inactive)
CCC(O)OC(O)CC (stereo not given) | > 92 µM (inactive)
COc1cc(/C=C/c2ccccc2)oc(=O)c1 | > 92 µM (inactive)

SMILES | Potency
c1ccc2scnc2c1 | > 92 µM (inactive)
O=[N+]([O-])c1cccc(Cl)c1Cl | > 92 µM (inactive)
Cc1ccccc1C | > 92 µM (inactive)
COc1ccc(/C=C/c2cc(OC)cc(=O)o2)cc1 | > 92 µM (inactive)
CCCCCCCCO | > 92 µM (inactive)
O[C@@H]([C@H](O)[C@@H](O)CBr)[C@@H](O)CBr | > 92 µM (inactive)
Nc1ccc(S(=O)(=O)O)cc1 | > 92 µM (inactive)
O=C(O)CC(C(=O)O)C(CC(=O)O)C(=O)O (stereo not given) | > 92 µM (inactive)
COC(=O)c1ccc(C=O)cc1 | > 92 µM (inactive)
O=C(O)c1ccccc1C(c1ccc(O)cc1)c1ccc(O)cc1 | > 92 µM (inactive)
COCC(=O)O | > 92 µM (inactive)
OCCNCCO | > 92 µM (inactive)
CN(C)CCCCCCN(C)C | > 92 µM (inactive)
COC(=O)c1ccc(C)cc1 | > 92 µM (inactive)
CCC(C)c1ccccc1O (stereo not given) | > 92 µM (inactive)
O=C1CCc2ccccc2O1 | > 92 µM (inactive)
CC(=O)OC/C=C(\C)CCC=C(C)C | > 92 µM (inactive)
C=CC(=O)OCCOCCOCCOCCOC(=O)C=C | 6.78 µM (active) and 12.4 µM (active)
CCCN(CCC)C(=O)SCC | > 92 µM (inactive)
CC(C)=CCCC(C)CCO (stereo not given) | > 92 µM (inactive)
